# From PubChem
# This is a sample that favours compounds with a hit; in the whole collection about 4% have one here.
# GBA mod: Glucocerebrosidase; AID 360, 2006; 1.1% of 48,000 active; purified enzyme, resorufin glucoside fluorescence (screen aimed at inhibitors), 20 min; Lysosomal acid glucosylceramidase (Homo sapiens), P04062; Potency, µM; in the data active means potency below about 15 µM; inconclusive means mostly about 16 µM to 33 µM;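 further: the screen sought inhibitors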
#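 Normal human glucocerebrosidase (0.2 nM final) was assayed with resorufin β-D-glucopyranoside (30 uM final) in 50mM citric acid/KH2PO4, 10mM sodium taurocholate, 0.01% tween-20, pH 5.9. Compounds were titrated; fluorescence (Ex 548, Em 600) read after 20 min at RT.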
# HEK293 cAMP cs: qHTS Assay for Agonists of the Thyroid Stimulating Hormone Receptor: Activators of Intracellular cAMP Concentrations in Parental HEK 293; Potency, µM (series often up to 57.1 µM), inactives show at the top dose activation, most hits filed as activators; parental HEK293 CNG cAMP sensor, membrane potential fluorescence; AID 938, 2007; 2.5% of 73,000 active; active means well fitted activation curve with a large enough effect; inconclusive means small, poorly fitted or top-dose-only effect; inactive means no such curve, though single readings can be large or run the other way; further: % of control where 0% means no effect; nearly all actives have a fitted effect of over 55% in size
#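 Counterscreen for endogenous-receptor signalling: CNG-channel HEK 293 cells report cAMP rise by membrane depolarization. After 60 min dye equilibration with 100 uM RO 20-1724, compounds incubated 30 min before bottom-read fluorescence at 590 nm.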
# PK Bst: Pyruvate Kinase | 1.2% of 51,000 active | AID 361, 2006 | Potency, µM | purified pyruvate kinase, luminescence ATP production; ribose 5-phosphate activator present at AC10; in the data active means potency below about 11 µM; inconclusive means mostly about 12 µM to 25 µM;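 the screen sought inhibitors and activators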;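 further: scaled between full activation by ribose 5 phosphate and full inhibition by luteolin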
# TSHR ag: qHTS Assay for Agonists of the Thyroid Stimulating Hormone Receptor. Potency, µM (top dose mostly 57.1 µM), inactives show top-dose activation, hits mostly activators. HEK293-CNG-TSHR cells (CNG channel as cAMP sensor), membrane potential dye, cAMP. Thyrotropin receptor (Homo sapiens), P16473. AID 926, 2007. 0.48% of 73,000 active; active means well fitted activation curve with a large enough effect in the main read-out, with a control signal flat, not every such curve was filed as active; inconclusive means small, poorly fitted or top-dose-only effect, or a change in a side signal; inactive means no such curve, though single readings can be large or run the other way; % of control where 0% means no effect;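 further: the control signal comes from parental cells without the receptor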
#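 HEK 293 cells stably expressing TSHR and a cAMP-gated CNG channel; parental CNG-only cells as counterscreen. Cells preloaded 60 min with membrane potential dye plus 100 uM RO 20-1724, then compound 30 min; fluorescence read at 590 nm.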
# Active calls of the source: *; i = inactive; u = inconclusive; x = not tested or not shown; [ ] = another dose, or the depositor's remark. Potency means the concentration at half of the fitted maximal effect.
SMILES,GBA mod,HEK293 cAMP cs,PK Bst,TSHR ag
O=C(NCc1ccco1)C1CCN(C(=O)c2cc3sccc3n2Cc2ccc(Cl)cc2)CC1,x,12.6µM*,>57,u
COc1ccc(-c2noc(-c3ccc(Cl)cc3)n2)cc1,>76.9,3.2%,5.41*,5.3%
CCOC(=O)CCSc1nc2c(c(C(F)(F)F)c1C#N)CCC2,14.9*,u,>57,u
N#C/C(=C(\O)C(=O)O)c1ccc(-c2cccc3ccccc23)cc1,x,8.8%[11.4 µM],x,1.3%[11.4 µM]
O=C(c1ccccc1)n1c(=S)nc2ccccn21,x,x,2.25*,x
COCCn1c(C(=O)N2CCCC2)cc2c1C[C@H]1CN(C(=O)c3ccccc3)[C@@](Cc3ccc(F)cc3)(C(=O)OC)[C@@H]21,x,12.6µM*,x,u
COc1ccc(Cn2nnnc2C(C(C)C)N2CCN(c3ccccc3OC)CC2)cc1 (stereo unspecified),x,12.6µM*,>57,u
Cc1ccc(-c2nc(=S)c3c(n2Cc2ccco2)CCCC3)cc1,x,2.51µM*,x,u
COCCn1nnnc1C(c1ccc(OC)cc1OC)N1CCN(c2ccccc2F)CC1 (stereo unspecified),>76.9,25.1µM*,>57,u
CC(=O)Nc1nonc1-c1nc2ccccc2n1CC1CC1,>76.9,u,>57,u
CC1CCN(CC(=O)N2c3ccccc3Sc3cc4ccccc4cc32)CC1,x,17.5%[11.4 µM],x,x
CCCn1c(-c2ccc(OC)cc2)nc2ccccc21,x,25.1µM*,x,u
CCOC(=O)c1c(C)oc2ccc(O)c(CN3CCCCC3)c12,>76.9,15.8µM*,>57,u
CCOC(=O)c1cnn2c(C(F)(F)F)cc(-c3ccco3)nc12,>76.9,21.6%,>57,-10.2%
O=C(C1CC1)N1CCc2cc(Br)cc(S(=O)(=O)NCC3COc4ccccc4O3)c21 (stereo unspecified),>76.9,15.8µM*,>57,u
CCOC(=O)c1cc(-c2ccco2)nc2c1c(C)nn2-c1ccccc1,u,17.0%,>57,3.16µM*
c1ccc(CSc2nnc(-c3cccs3)n2Cc2ccco2)cc1,>76.9,25.1µM*,>57,u
O=C(NC1CCCCC1)C(c1ccco1)N(Cc1cccnc1)C(=O)C1COc2ccccc2O1 (stereo unspecified),u,15.8µM*,>57,u
COc1ccc2c(c1)CCC1C2CC[C@]2(C)[C@H](NCCCCCCN3C(=O)C=CC3=O)CC[C@@H]12 (stereo partly specified),x,0.9%,x,9.4%
CCCCCCCCCCCCCCCC(=O)NC[C@@H](COP(=O)([O-])OCC[N+](C)(C)C)OCC,x,19.8%,x,x
CCOC(=O)c1[nH]c2cc3c(cc2c1NC(=O)CN1CC(C)CC(C)C1)OCO3 (stereo unspecified),x,x,3.49*,x
O=C(CSc1nnnn1C1CCCC1)N1CCCc2ccccc21,>76.9,u,>57,u
NC[C@@H]1O[C@H](O[C@H]2[C@H](O)[C@H](O[C@@H]3O[C@H](CO)[C@@H](O)[C@H](N)[C@@H]3O)[C@@H](N)C[C@H]2N)[C@@H](O)[C@H](O)[C@@H]1O,x,0.2%[25.6 µM],x,-10.6%[25.6 µM]
O=C(C1CCN(S(=O)(=O)c2cccc3cccnc23)CC1)N1CCc2ccccc21,>76.9,3.6%,9.69*,17.6%
Cc1nc2ccccc2c2oc(C(=O)NCC3COc4ccccc4O3)cc12 (stereo unspecified),x,25.1µM*,x,u
SMILES,GBA mod,HEK293 cAMP cs,PK Bst,TSHR ag
CCn1c(C)nc2cc(-c3nc4n(n3)Cc3ccccc3-4)ccc21,x,-4.8%,0.0948*,0.0%
CN(C)CCNc1ccccn1,x,16.7%[11.4 µM],x,-0.9%[11.4 µM]
COc1ccc(OCC(O)Cn2c(=N)n(CCN3CCOCC3)c3ccccc32)cc1 (stereo unspecified),i,9.7%,>57,-3.8%[11.4 µM]
CC(=O)CC(=O)Nc1ccccc1,x,-2.3%,x,0.9%
O=C(OCc1nnc(-c2ccc(Cl)cc2)o1)c1ccc(=O)n(Cc2ccccc2)n1,>76.9,17.3%,9.84*,14.1%
Cc1ccc(C(=O)N2CCN(c3cccc(Cl)c3)CC2)cc1C,x,26.5%,x,x
N#Cc1c(C(F)(F)F)cc(-c2ccco2)nc1SCc1ccccn1,>76.9,31.6µM*,>57,u
NC(=O)c1cc(-c2ccccc2)nc(N2CCCCCC2)n1,>76.9,15.6%,>57,x
Cc1nn(-c2nc3ccccc3s2)c(N)c1-c1ccccc1,>76.9,-12.1%,1.64*,-22.7%
